# Anthrax LF prot: Bacillus anthracis LF protease inhibitors, primary screen, biochemical, multiplex microsphere, MLPCN library | multiplex microsphere protease cleavage assay | AID 588501, 2011 | Lethal factor (Bacillus anthracis), P15917 | 360,000 compounds, 0.12% hits | inhibition, % at 10 µM; further: plate controls were buffer without enzyme for full effect and enzyme alone for no effect
# Bead autofluor: counter-screen for toxin protease inhibitors: compound fluorescence; compound autofluorescence counterscreen, microsphere flow cytometry; stronger effect = higher value; fluorescence intensity (concentration not given with the values); 360,000 compounds, 3.1% hits; AID 624483; in the data active means fluorescence intensity above about 16000; inconclusive means no clear call, values can overlap the other calls
# BoNT F protease: BoNT/F light chain protease inhibitors, primary screen, biochemical, flow cytometry, MLPCN library; Botulinum neurotoxin type F light chain protease (Clostridium botulinum); Multiplex microsphere protease cleavage assay; inhibition, % at 10 µM; 360,000 compounds, 0.22% hits; in the data active means inhibition above about 35%, passing the limit was not always enough; inconclusive means no clear call, values can overlap the other calls; further: plate controls were buffer without enzyme for full effect and enzyme alone for no effect
# BoNT A protease: BoNT/A light chain protease inhibitors, primary screen, biochemical, flow cytometry, MLPCN library; Botulinum neurotoxin type A light chain protease (Clostridium botulinum A str. ATCC 3502); multiplex microsphere protease substrate cleavage; inhibition, % at 10 µM; 360,000 compounds, 0.17% hits; AID 588499, 2011; further: plate controls were buffer without enzyme for full effect and enzyme alone for no effect
# MazF activator: activators of E. coli MazEF toxin-antitoxin RNase, primary screen, biochemical, fluorescence, uHTS. 350,000 compounds, 0.32% hits. activation, % at 20 µM. FAM/BHQ RNA-DNA oligo cleavage fluorescence, 5 h; in the data active means activation above about 50%
# Target sequence (P0AE70 whole entry, looked up): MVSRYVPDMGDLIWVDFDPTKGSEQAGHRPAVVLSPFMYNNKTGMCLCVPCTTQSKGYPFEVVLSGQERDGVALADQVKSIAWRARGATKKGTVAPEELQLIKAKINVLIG
# The depositor's hits bear a star; ? = inconclusive; nt = not tested or not shown. Sampled rows, rich in hits. Any-hit rate of the full collection: about 3.7%. Unless noted, no stated cut-off is given here; in the data, active means inhibition above about 30%; inconclusive means no clear call, values can overlap the other calls; inactive means below that.
SMILES,Anthrax LF prot,Bead autofluor,BoNT F protease,BoNT A protease,MazF activator
C[C@H](CO)N1C[C@H](C)[C@@H](CN(C)C(=O)Nc2ccc3c(c2)OCO3)Oc2ccc(NC(=O)NC3CCCCC3)cc2C1=O,-1,4023,-1,0,4
CCc1ccccc1NC(=O)Cn1nc(C(F)(F)F)cc1C1CC1,-2,16270*,-1,?,-2
CCCc1nnc(NC(=O)Cn2c(=O)oc3cc(Br)ccc32)s1,-1,21386*,4,2,-21
O=C(c1cc2cc([N+](=O)[O-])ccc2oc1=O)N1CCN(c2ncccn2)CC1,-2,7793,38*,6,-5
CCn1c(/C=C/c2c(C)[nH]c3ccccc23)nc2ccccc2c1=O,1,11331,-7,0,106*
COc1nc(-c2ccccc2)cc(-c2ccc(OC)c(OC)c2)n1,-1,19447*,-2,0,19
Cc1nc(N2CCN(c3ccc(Cl)cc3)CC2)[nH]c(=O)c1C,-14,3911,?,?,4
CCc1c(C(=O)Nc2nnc(C3CC3)s2)csc1C,1,21291*,0,?,7
C=CCOC(=O)C1=C(C)N=C2SCCC(=O)N2C1c1ccc(OC(=O)c2ccco2)cc1 (stereo unspecified),-1,23769*,-7,-1,-10
COc1ccc(-c2cc(-c3c(O)c(OC)c4occc4c3OC)[nH]n2)cc1,-7,21696*,-5,?,-2
NC(=O)c1nn(-c2ccc(Oc3ccccc3)cc2)c(=O)cc1O,-12,4640,-4,-1,-7
Cc1ccc(NS(=O)(=O)c2ccc3c(c2)NC(=O)CCS3)cc1C,4,5388,26,1,-3
CCc1cc(C(=O)OC)c(N2C(=O)C3C4C=CC(C4)C3C2=O)s1 (stereo unspecified),-1,23671*,-3,0,-5
CCOc1ccc(NC(=O)CNC(=O)c2nn(-c3ccc(OC)cc3)c(=O)c3ccccc23)cc1,-3,3038,-6,-3,73*
C=Cn1ccnc1CC(O)c1ccc(OC)cc1 (stereo unspecified),0,2950,-7,-5,-2
CCOC(=O)c1sc2c(c1C)c(=O)n(Cc1ccccc1)c(=O)n2CCN(C)C,-6,4086,-9,-2,7
O=C(NNc1ccccn1)C(=O)NNS(=O)(=O)c1ccc(Cl)cc1,0,23954*,0,-1,15
COc1ccc(N2C(=O)CC(N3CCC(c4nc5ccccc5[nH]4)CC3)C2=O)cc1 (stereo unspecified),-2,22767*,-3,?,7
CCSc1ncnc2c1oc1ccccc12,-15,16868*,10,7,6
COc1ccc([C@H]2/C=C\CN(C(=O)c3ccccc3)[C@@H](C)C(=O)N2Cc2ccc(F)cc2)cc1,4,4144,5,0,1
CC(C)OC(=O)c1cc(C(=O)c2cc(Cl)ccc2O)coc1=N,0,5449,3,1,-3
NCc1cccc(-n2cccn2)c1,0,21167*,-1,?,3
CCOc1cc(-c2nc3ccccn3c2NCC2CCCO2)ccc1O (stereo unspecified),3,22229*,-9,-9,3
O=C(Cc1ccccn1)Nc1ccccc1,2,22456*,2,1,-7
O=C1N/C(=C/c2cccn2-c2ccc(F)cc2)C(=O)N1Cc1ccccc1,-4,23854*,-3,?,7
SMILES,Anthrax LF prot,Bead autofluor,BoNT F protease,BoNT A protease,MazF activator
CCN(CC)C(=O)CCCC(=O)N(CC)CC,0,2224,-2,0,5
CCOc1cc2[nH]c(=O)n(CCCCC(=O)N3CCCCCC3)c(=O)c2cc1OCC,-5,9452,13,0,3
O=C(Nc1ccc(F)cc1)C1CCN(c2nnnn2-c2ccccc2)CC1,2,19751*,1,?,-4
Cn1c(=O)cc(OCCCC(=O)NCc2ccco2)c2ccccc21,-2,17294*,-3,-2,2
COc1ccc(COC(=O)c2ccc(Cl)c(S(=O)(=O)N3CC(C)OC(C)C3)c2)cc1 (stereo unspecified),nt,nt,nt,nt,-2
Nc1nnc(SCC(=O)Nc2ccc3c(c2)OCCO3)s1,-14,17217*,-4,-2,5
CCN(Cc1ccncc1)S(=O)(=O)c1ccc(C(C)=O)cc1,0,22742*,2,1,7
CCOC(=O)C1=C(N)OC2=C(C(=O)CC(C)(C)C2)C1c1ccccc1OCC#N (stereo unspecified),1,20405*,2,1,9
O=C(COC(=O)C1C2CC3OC(=O)C1C3C2)Nc1ccccc1 (stereo unspecified),4,4217,0,0,0
CCN(CC)C(c1ccc(F)cc1)c1nnnn1C1CCCCC1 (stereo unspecified),-1,21991*,4,2,0
CCOc1cc(CNC)ccc1OCC(=O)NC(C)(C)C,1,2592,-1,0,10
O=C(COC(=O)c1cccnc1Nc1ccccc1F)NCCN1C(=O)CSC1=O,-1,4198,69*,10,-6
O=C1c2cccnc2C(=O)N1Cc1ccc(S(=O)(=O)N2CCOc3ccc(Cl)cc32)cc1,-2,5863,3,0,-1
Cc1cc(OCC(=O)OC(C)(C)C)c2c3c(c(=O)oc2c1)CCC3,11,6977,3,0,-4
COc1ccc(/C=C(/NC(=O)c2ccccc2)C(=O)NCCCn2ccnc2)cc1OC,1,4759,5,3,13
Cc1ccc(CSCCNC(=O)CSc2ccccc2)cc1,-2,2675,-5,0,-5
CCCN(CC(=O)Nc1ccccc1OC)C(=O)Cc1ccc2c(c1)CCC2,-4,?,?,-3,-8
O=C(O)c1ccc(C=NN2CCCCCC2)cc1,5,3907,-2,0,8
CC(Nc1nc(N2CCCCC2)nc2ccccc12)c1ccccc1 (stereo unspecified),-5,21408*,-5,?,13
CC(C)Oc1ccc(C(=O)Nc2cccc3cccnc23)cc1,3,4287,-2,-1,6
Cc1cc(C)cc(CC2CC(=O)N(c3ccc(Cl)cn3)C2=O)c1 (stereo unspecified),-4,22513*,1,1,-3
CC(C)Oc1cccc(C(=O)C2CCCN(C(=O)CCn3cnnn3)C2)c1 (stereo unspecified),-4,4550,-6,-1,-3
O=C(CSc1nc(-c2ccccc2)c(-c2ccccc2)o1)Nc1nnc(-c2ccccc2)s1,-2,22803*,-2,1,-2
O=C(COC(=O)c1ccco1)NCc1ccc(F)cc1,0,4262,-2,-2,9
COC(=O)C1C(c2ccccc2)C(C(=O)N2CCOCC2)C1c1ccccc1 (stereo unspecified),-2,22025*,-1,?,2
COc1ccc(NC(=O)C2=NN(c3ccccc3)C(=O)CC2)cn1,-7,3283,-9,-1,-4
O=C(OCC1OC(n2cnc3c(N(C(=O)c4ccccc4)C(=O)c4ccccc4)ncnc32)C(O)C1F)c1ccccc1 (stereo unspecified),-2,24792*,-7,-4,-1

# Assay outcomes as filed in PubChem.
